Sampled rows, rich in hits. Any-hit rate of the full collection: about 4%.
Rv3671c protease – Rv3671c (M. tuberculosis) protease inhibition | P9WHR9 | inhibition, % at 5.96 µM | 0.048% of 320,000 active; in the data active means inhibition above about 38%;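 further: extracellular domain of Rv3671c used as enzyme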
RecA splice inh – blocks M. tuberculosis RecA intein splicing; AID 2221; P9WHJ3; cell-free RecA intein splicing, fluorescence; inhibition, % (test concentration not listed); 0.75% of 290,000 active; in the data active means inhibition above about 30%
FBA Mtb inh – inhibits M. tuberculosis FBA enzyme; purified M. tuberculosis FBA, fluorescence read-out; inhibition, % at 1 µM; 2.3% of 360,000 active; in the data active means inhibition above about 27%
UGM FP inh – inhibitors of M. tuberculosis UDP-galactopyranose mutase | inhibition, % at 10 µM | purified UGM, fluorescence polarization probe displacement | P9WIQ1 | 0.06% of 320,000 active; in the data active means inhibition above about 10%, passing the limit was not always enough
Target sequence (P9WIQ1 whole entry, looked up): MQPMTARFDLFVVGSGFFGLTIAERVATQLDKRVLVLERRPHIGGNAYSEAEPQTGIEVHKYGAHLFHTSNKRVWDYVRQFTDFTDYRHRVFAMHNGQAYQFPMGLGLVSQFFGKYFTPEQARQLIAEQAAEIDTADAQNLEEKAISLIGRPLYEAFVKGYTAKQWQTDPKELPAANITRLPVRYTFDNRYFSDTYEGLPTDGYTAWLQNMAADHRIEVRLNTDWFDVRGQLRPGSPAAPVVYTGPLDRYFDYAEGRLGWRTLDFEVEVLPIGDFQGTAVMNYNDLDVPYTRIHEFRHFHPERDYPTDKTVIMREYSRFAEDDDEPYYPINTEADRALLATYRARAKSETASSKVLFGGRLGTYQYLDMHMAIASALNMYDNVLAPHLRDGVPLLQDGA
GDH-TPI counter – inhibits GDH-TPI coupling enzymes, artifact for Mtb FBA screen; GDH-TPI coupled enzyme counterscreen, NADH absorbance; inhibition, % at 4.8 µM; 1.2% of 360,000 active; AID 588335; in the data active means inhibition above about 30%
Mtb bLac sens – beta-lactam sensitization of Mtb H37Rv | M. tuberculosis H37Rv growth with meropenem, percent inhibition | inhibition, % at 25 µM | 0.27% of 330,000 active | AID 434955;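 further: growth measured after seven days incubation then overnight dye step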
GFP chromophore – counter-screen: blocks GFP chromophore formation | shares compounds with RecA splice inh | cell-free GFP chromophore formation, fluorescence | EC50, µM | 83% of 2,100 active | AID 434968
Of the large screens only hits and unclear results are named; the others gave an inactive call (follow-up assays come after a bar, where shown). Unless noted, how the calls were made is not given here.

CCN1C(=O)/C(=C/c2ccc3c(c2)CCN3CCCCl)C(=O)NC1=S	none
NC(=O)c1ccsc1NC(=O)COC(=O)Cc1ccccc1Cl	none (no result: RecA splice inh)
COc1ccccc1CNS(=O)(=O)c1c(C)[nH]c(C)c1C(=O)N1CCCC1	none
CCCc1[nH]nc2c1C(c1ccc(OC)c(CSC3=NCCS3)c1)C(C#N)=C(N)O2 (stereo unspecified)	RecA splice inh 74 | GFP chromophore 15
CCOc1ccc(N2C(=O)/C(=C\c3ccc(O)c(OC)c3)S(=O)(=O)C2c2cccc([N+](=O)[O-])c2)cc1 (stereo unspecified)	RecA splice inh 88 | GFP chromophore 2.5
Cc1ccsc1/C=N\Nc1cn[nH]c(=O)c1Cl	none
CCOc1cc(C(c2c(C)[nH][nH]c2=O)c2c(C)[nH][nH]c2=O)cc(Cl)c1O	RecA splice inh 94.9 | GFP chromophore inactive
O=C(/C=C/c1ccc(O)cc1)c1ccc(NC2=C(N3CCCCC3)C(=O)c3ccccc3C2=O)cc1	RecA splice inh 57 | GFP chromophore 6.1
CCc1n[nH]c(=S)n1/N=C/c1c(C)nn(-c2ccccc2)c1Cl	none
O=C(Nc1ccc(-c2nnc(-c3ccccc3)o2)cc1)C(F)(F)F	none
CCOc1ccc(CCN2C(=O)C(=O)N([C@@H](Cc3ccc(O)cc3)CN3CCC[C@@H]3CN3C(=O)C(=O)NC[C@@H]3Cc3ccccc3)C[C@@H]2Cc2ccccc2)cc1	none (no result: Rv3671c protease, RecA splice inh, UGM FP inh, Mtb bLac sens)
COc1ccc(/C=C2/C(=O)N(c3cccc(F)c3)N=C2C)c(OC)c1	RecA splice inh 46.1 | GFP chromophore inactive
CCOC(=O)[C@H]1[C@H]2COc3ccccc3[C@@H]2N2C(=O)CNC(=O)[C@@]12C	none (no result: RecA splice inh)
CCOC(=O)Cc1cc(=O)n2[nH]c(-c3ccc(C)cc3)cc2n1	none
O=C(N[C@H]1c2ccccc2C[C@H]1O)[C@H]1O[C@@H](n2ccc(=O)[nH]c2=O)[C@H](O)[C@@H]1O	none (no result: Rv3671c protease, RecA splice inh, UGM FP inh, GDH-TPI counter, Mtb bLac sens)
C/C(CC(=O)Nc1cc(C)ccn1)=N\NC(=O)C(=O)NC(C)C	RecA splice inh 64 | GFP chromophore 39
COCCN1CCN(C(=O)C2CCC(=O)N(Cc3cccc(C(F)(F)F)c3)C2)CC1 (stereo unspecified)	none (no result: Rv3671c protease)
COc1ccccc1-c1cc(C(F)(F)F)nc(S(=O)(=O)CCCC(=O)N2CCCCC2C)n1 (stereo unspecified)	RecA splice inh 56 | GFP chromophore 7.2
Cc1ccc(CNc2oc(C)nc2C#N)cc1	none
COc1cccc(C(=O)N/N=c2/oc3ccccc3cc2C(N)=O)c1	none
Cc1c(/C=N/Nc2nc3ccccc3[nH]2)c2ccccc2n1C	RecA splice inh 39, GDH-TPI counter 32 | GFP chromophore 12
Cc1nnc(NC(=O)CSc2nnc3ncccn23)s1	none
COc1cc(/C=C/c2[nH]c(=O)[nH]c(=O)c2[N+](=O)[O-])cc([N+](=O)[O-])c1O	none
Cc1nn(-c2ccccc2)c(Cl)c1/C=C1\SC(=S)N(CCCCCC(=O)O)C1=O	RecA splice inh 37 | GFP chromophore 28
COc1ccc(OC)c(NC(=O)Cc2ccc(NC3=NC4CS(=O)(=O)CC4S3)cc2)c1 (stereo unspecified)	RecA splice inh 38.0 | GFP chromophore inactive
O=C1C=C(Nc2ccccc2O)c2ccccc2C1=O	RecA splice inh 95 | GFP chromophore inactive
Nc1ccc(O)c2ccccc12	RecA splice inh 88.5 (no result: FBA Mtb inh, GDH-TPI counter) | GFP chromophore 11
COc1c(/C=N/NC(=O)c2ccccc2O)c(CCN(C)C(C)=O)cc2c1OCO2	none
C/C(CC(=O)Nc1ccccn1)=N\NC(=O)c1ccncc1	RecA splice inh 85 (no result: FBA Mtb inh, GDH-TPI counter) | GFP chromophore 6.8
CC(=O)Nc1ccc(-c2ccnc3c2CC(C)(C(=O)Nc2ccc(Cl)cc2)O3)cc1 (stereo unspecified)	none (no result: Rv3671c protease, RecA splice inh, UGM FP inh, Mtb bLac sens)
CCOc1cc(/C=N/NC(=O)c2c(-c3ccccc3)noc2C)ccc1O	none
C=CCNc1nc2cc(-c3ccc(C(=O)N4CCOCC4)cc3)sc2c(=O)n1C	none (no result: Rv3671c protease, RecA splice inh, UGM FP inh, Mtb bLac sens)
Cc1ccc(C(=O)NNC(=O)Cn2ccc(C(F)(F)F)n2)o1	none
CSCCC(NC(=O)c1ccco1)C(=O)NCCc1ccc(Cl)cc1 (stereo unspecified)	none (no result: RecA splice inh, UGM FP inh)
O=C1C(C2=C(O)c3ccccc3C2=O)=Nc2ccccc21	RecA splice inh 47 | GFP chromophore 1.8
Cc1ccc(NC(=O)C2=C(c3ccccc3)S(=O)(=O)CCS2(=O)=O)cc1	RecA splice inh 94 | GFP chromophore 1.9
